Laboratory results taken from paper PMC5540273 (PLoS ONE, 2017).

System: ZAP70
Settings: concentration: 1 μM, replicates: in singlicate; n = 1
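Note: KINOMEscan kinase panel screen.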

Compound | %Inh
COc1cc(Nc2nccc(N3CCC(NC(=O)Nc4cc(C)ccc4C)C3)n2)cc(OC)c1OC (centres unmarked) [GSK1379762] | 0%
COc1ccc(CNC(=O)NC2CCN(c3ccnc(Nc4cc(OC)c(OC)c(OC)c4)n3)C2)cc1 (centres unmarked) [GSK1379748] | 3%
O=S(=O)(c1ccc(-c2ccnc3[nH]ccc23)cc1)N1CCCC1 [GSK846226] | 0%
Cc1cccc(-c2nc(Nc3cccc(C(N)=O)c3)c3ccccc3n2)n1 [GW876019] | 0%
O=C(Nc1n[nH]c2cc(-c3cccc(F)c3F)ccc12)C1CC1 [SB-733894] | 60%
O=C(Nc1ccc2c(c1)OCO2)NC1CCN(c2ccnc(Nc3ccc(F)cc3)n2)C1 (centres unmarked) [GSK1379724] | 0%
COc1ccc2nc(-c3cccc(C)n3)nc(Nc3ccncc3)c2c1 [GSK204919] | 0%
Cc1ccc(-c2cc(-c3c[nH]nc3-c3ccccn3)ccn2)cc1 [GW684088] | 10%
COc1ccccc1CNC(=O)c1cc(C(=O)c2ccccc2C)c[nH]1 [GSK364507] | 13%
O=c1cc(N2CCOCC2)nc2n(Cc3cccc(Cl)c3Cl)ccn12 [GSK2286295] | 0%
CCCc1ccc(S(=O)(=O)NC2CCN(c3ccnc(Nc4ccc(F)cc4)n3)C2)cc1 (centres unmarked) [GSK1379715] | 0%
Cc1cccc(-c2nc(Nc3ccncc3)c3ccccc3n2)n1 [GW855857] | 0%
COc1cc2ncnc(Nc3ccc4nc(-c5ccccc5)[nH]c4c3)c2cc1OC.Cl [GW282450] | 0%
COc1ccccc1-c1ccc2c(NC(=O)C3CC3)n[nH]c2n1 [SB-711239] | 13%
